Data as given in PubChem BioAssay.
The source made the active and inactive calls.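 How the source made its calls, unless noted: active means inhibition at or above 50% at 10 µM; inactive means inhibition below 50%.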

Legend:
[1] = inhibitors of TNFa-induced NFkB p65 translocation, primary screen, imaging, HUVEC, MLSMR starter and 10KST1 sets (AID 438;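 active means inhibition above 20% together with a positive visual image hit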;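 further: compound added about 3h40 before a 20 min TNFalpha stimulation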;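 on inhibition: signal is the nuclear over cytoplasmic p65 intensity ratio per well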); details: HUVEC TNFa-induced p65 nuclear translocation; cell count: measured here: nuclei count (cytotoxicity indicator), at 2.08 µM; inhibition: at 2 µM, stronger effect = higher value, 0% TNFa-plus-vehicle, 100% no-TNFa wells
[2] = reduction of polyQ htt aggregates in cells – imaging, exon1htt(103Q)mCFP cells, high-content imaging, primary screen (AID 483;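 active means visual image review flags a hit and inhibition of aggregation exceeds 20%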;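 further: compound exposure lasted 3 days before fixation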;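 on nuclei count: percent of the per-plate median nuclei count of sample wells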); details: exon1htt(103Q)mCFP cell line, aggregate imaging, at 2 µM; inhibition of aggregation: stronger effect = higher value; nuclei count: measured here: cell count, toxicity
[3] = endothelial E-selectin expression blockers – imaging, HUVEC, immunofluorescence, MLSMR starter and 10KST1 sets, primary screen (AID 487;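 active means visually confirmed hit in the image check and inhibition above 20%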;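 on inhibition: signal is fraction of cell area covered by stained E-selectin grains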;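 on nuclei count: 100% = median nuclei count of all wells on the same plate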); details: HUVEC TNFalpha-induced E-selectin immunofluorescence imaging, at 2 µM; inhibition: stronger effect = higher value; nuclei count: measured here: cell number, toxicity
[4] = biological target: Voltage-gated potassium channel subunit beta-2 (Rattus norvegicus) (UniProt P62483); test: inhibitors of rat Kvbeta2 reductase activity – biochemical, NADPH fluorescence, primary screen (AID 622;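 active means fluorescence slope higher than the sample average by over 3 SD, cut at about -0.22 in these data, passing the limit was not always enough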;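 further: slope of raw intensity against log time taken from 70 to 1610 s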); details: recombinant KvBeta, 4-cyanobenzaldehyde reduction, at 10 µM, stronger effect = higher value
Chain of Voltage-gated potassium channel subunit beta-2 (Rattus norvegicus) (P62483 whole entry, looked up): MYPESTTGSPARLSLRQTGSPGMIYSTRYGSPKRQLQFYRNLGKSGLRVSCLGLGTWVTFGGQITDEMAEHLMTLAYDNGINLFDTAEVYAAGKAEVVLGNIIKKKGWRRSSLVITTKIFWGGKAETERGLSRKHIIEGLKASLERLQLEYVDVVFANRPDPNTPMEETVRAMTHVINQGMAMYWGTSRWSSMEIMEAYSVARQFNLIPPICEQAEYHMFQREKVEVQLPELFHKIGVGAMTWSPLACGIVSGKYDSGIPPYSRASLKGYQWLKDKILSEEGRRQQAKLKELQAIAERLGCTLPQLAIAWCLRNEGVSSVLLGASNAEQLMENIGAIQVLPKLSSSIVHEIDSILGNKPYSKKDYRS

[5] = biological target: Voltage-gated potassium channel subunit beta-2 (Rattus norvegicus) (UniProt P62483); test: enhancers of rat Kvbeta2 NADPH turnover – biochemical, NADPH fluorescence, primary screen (AID 623;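 active means NADPH fluorescence slope more negative than the mean of all samples by about 3 SD, 99.7% confidence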;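 further: fluorescence intensity change per second fitted from 20 to 320 s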); details: Recombinant KvBeta, NADPH fluorescence decrease slope, 10 min; at 10 µM; stronger effect = lower value
[6] = biological target: Alpha-2C adrenergic receptor (Homo sapiens) (UniProt P18825); test: compounds altering alpha2C-coupled GIRK flux – cell-based, HEK293 alpha2C/GIRK1/2, thallium flux, primary screen (AID 624;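 active means fluorescence slope after compound addition differing from the mean of all screened samples at 99.7% confidence, in either direction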;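 further: slope of fluorescence ratio to pre-addition baseline per second over 15 to 24 s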); details: thallium flux BTC fluorescence, at 10 µM, actives lie on both sides
Chain of Alpha-2C adrenergic receptor (Homo sapiens) (P18825 whole entry, looked up): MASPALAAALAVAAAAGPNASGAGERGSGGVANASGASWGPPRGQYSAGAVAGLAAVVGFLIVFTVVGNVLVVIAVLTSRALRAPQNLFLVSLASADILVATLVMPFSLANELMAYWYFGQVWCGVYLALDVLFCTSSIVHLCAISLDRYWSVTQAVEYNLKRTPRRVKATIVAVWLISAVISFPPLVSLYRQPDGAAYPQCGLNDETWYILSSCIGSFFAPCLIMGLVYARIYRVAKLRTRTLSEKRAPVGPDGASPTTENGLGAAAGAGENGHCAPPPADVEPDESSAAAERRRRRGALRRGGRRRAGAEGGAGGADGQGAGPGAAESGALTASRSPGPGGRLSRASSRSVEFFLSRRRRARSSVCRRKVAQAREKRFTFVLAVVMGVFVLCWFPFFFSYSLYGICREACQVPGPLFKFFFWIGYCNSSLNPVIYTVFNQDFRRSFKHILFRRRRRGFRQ

[7] = blockers of RIG-like receptor reporter activation – cell-based, Sendai virus stimulus, luciferase, 10K MLSCN set, TLR/RLR signaling modifier project, primary screen (AID 602276); details: HEK293 RL24 IRF3 luciferase reporter, at 10 µM, stronger effect = higher value;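 further: firefly luciferase from ISG56 promoter only with Renilla not read in this screen; 0% = Sendai virus plus DMSO and 100% = medium plus DMSO without virus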
[8] = TLR3 IRF3 reporter activation blockers – cell-based, poly I:C stimulus, luciferase, 10K MLSCN set, primary screen (AID 602277;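 active means inhibition of the reporter signal at or above 50%; inactive means inhibition below 50%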); details: HEK293-TLR3 RL24 IRF3 luciferase reporter, at 10 µM, stronger effect = higher value

| Structure (SMILES) | cell count [1] | inhibition [1] | inhibition of aggregation [2] | nuclei count [2] [%] | inhibition [3] | nuclei count [3] [%] | fluorescence slope [4] | NADPH fluorescence slope [5] | slope [6] | inhibition [7] | inhibition [8] |
| --- | --- | --- | --- | --- | --- | --- | --- | --- | --- | --- | --- |
| CC(=O)c1cccc(NC(=O)N2CCCc3ccccc32)c1 | 334 | 2% (inactive) | -9.8% (inactive) | 95.3 | -43.9% (inactive) | 120 | -0.622 (inactive) | 3.7e-06 (inactive) | 0.00357 (inactive) | 9.66% (inactive) | -1.85% (inactive) |
| CC1(C)CC(=O)c2sc(NS(C)(=O)=O)nc2C1 | 638 | -10.5% (inactive) | -16.8% (inactive) | 104 | -56.1% (inactive) | 106 | -0.533 (inactive) | -4.4e-05 (inactive) | 0.00519 (inactive) | 18.2% (inactive) | 27.8% (inactive) |
| CCC(C)(C)n1nnnc1C(c1cc2cc(C)ccc2[nH]c1=O)N1CCCC1 (centres undefined) | 353 | 4.2% (inactive) | -27.7% (inactive) | 103 | -273% (inactive) | 110 | -0.43 (inactive) | 2.7e-05 (inactive) | 0.00689 (inactive) | 13.6% (inactive) | 28.7% (inactive) |
| O=C(NCC(=O)N(Cc1cccs1)C(C(=O)NC1CCCC1)c1ccncc1)c1ccco1 (centres undefined) | 478 | -2.9% (inactive) | -19.3% (inactive) | 107 | -26.6% (inactive) | 114 | -0.25 (inactive) | -2e-05 (inactive) | 0.00557 (inactive) | 13.3% (inactive) | 16.2% (inactive) |
| CCOC(=O)C1=C(C)OC(N)=C(C#N)C1c1ccoc1 (centres undefined) | 558 | -4.8% (inactive) | -7.5% (inactive) | 81.3 | 24.7% (inactive) | 78.9 | -0.428 (inactive) | -6.9e-05 (inactive) | 0.00431 (inactive) | 9.81% (inactive) | 33% (inactive) |
| O=C(NCCC1=CCCCC1)N[C@@H](Cc1ccccc1)C(=O)O | 377 | -3.9% (inactive) | -1.8% (inactive) | 108 | -24.3% (inactive) | 115 | -0.447 (inactive) | -0.000113 (active) | 0.00549 (inactive) | -1.48% (inactive) | 0.553% (inactive) |
| COc1cccc(-c2cc(C(=O)NCc3ccc(Cl)cc3)no2)c1 | 475 | -3.9% (inactive) | -3.3% (inactive) | 103 | 13.3% (inactive) | 95.6 | -0.474 (inactive) | 1.7e-05 (inactive) | 0.00826 (inactive) | 46% (inactive) | -11.6% (inactive) |
| CN(Cc1ccccc1)S(=O)(=O)c1ccc(S(=O)(=O)N2CCN(CCC#N)CC2)cc1 | 687 | -6.9% (inactive) | -13.6% (inactive) | 111 | -50.4% (inactive) | 125 | -0.626 (inactive) | -2.8e-05 (inactive) | 0.00717 (inactive) | -12% (inactive) | 11.4% (inactive) |
| Cc1cccc(Cc2c(C)nc3nc(SCC(=O)NCc4ccco4)nn3c2C)c1 | 389 | 0.3% (inactive) | 5.8% (inactive) | 85.7 | -79.7% (inactive) | 101 | -0.463 (inactive) | -5.1e-07 (inactive) | 0.00687 (inactive) | 10.8% (inactive) | 27.6% (inactive) |
